D1 agonist: agonists of human D1 dopamine receptor; activation, % at 2 µM; actives 1% (n = 360,000); HEK293 T-REx D1 cells, calcium flux, agonist mode; P21728; in the data active = activation above about 30%; also: 0% is about no effect
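Tetracycline-induced HEK293 TREx D1 cells, force-coupled to calcium signalling, were dye-loaded with a no-wash calcium kit. Compound was pin-added after a 10 s baseline. Fluorescence was read kinetically at 1 cycle/s for 180 s, with calcium rises flagged as agonism.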
DRD3 antagonist: blocks the human D3 dopamine receptor; AID 652054; D3R cells, DiscoveRx beta-arrestin luminescence, antagonist mode; active compounds read low; max response, negative = inhibition, %; P35462; actives 2.5% (n = 360,000); in the data active = max response below about -50%; inconclusive = no clear call, values can overlap the other calls; also: % is scaled to controls: 0 for no effect and ±100 for the full control effect
Target sequence (P35462 whole entry, looked up): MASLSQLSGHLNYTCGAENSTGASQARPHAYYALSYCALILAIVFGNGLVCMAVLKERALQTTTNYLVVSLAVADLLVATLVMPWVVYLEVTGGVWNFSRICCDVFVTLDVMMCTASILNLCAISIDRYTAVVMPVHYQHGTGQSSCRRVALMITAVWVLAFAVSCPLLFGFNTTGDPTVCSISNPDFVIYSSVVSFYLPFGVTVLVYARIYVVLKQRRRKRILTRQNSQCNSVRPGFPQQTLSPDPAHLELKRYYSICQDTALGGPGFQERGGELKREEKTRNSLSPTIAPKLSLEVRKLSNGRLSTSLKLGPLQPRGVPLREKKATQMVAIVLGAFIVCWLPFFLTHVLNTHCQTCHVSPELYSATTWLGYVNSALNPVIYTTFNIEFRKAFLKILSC
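Cells plated overnight at 1500 cells/well, then exposed to library compounds with dopamine controls for 90 minutes at 37 degrees C. DiscoveRx reagent added for 30–60 minutes at room temperature; luminescence read, quantitative HTS format.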
D3 ag: agonists of human D3 dopamine receptor; D3R DiscoveRx beta-arrestin cells, luminescence, 90 min; P35462; AID 652048; max activation, %; actives 0.58% (n = 410,000); in the data active = max activation above about 30%; also: 0% is about no effect
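Agonist mode: compounds and dopamine controls were applied to plated cells for 90 min at 37 degrees C after an overnight attachment at 1500 cells/well. Luminescent read-out followed 30 - 60 minutes at room temperature with DiscoveRx detection reagent.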
D1 PAM: human D1 dopamine receptor positive modulation | HEK293 TREx D1 cells, calcium flux, dopamine EC20 potentiation | potentiation, % at 10 µM | actives 0.036% (n = 360,000) | AID 504651; in the data active = potentiation above about 30%; also: 0% is about no effect
D1 antagonist: blocks dopamine activation of the human D1 receptor. P21728. HEK293 TREx D1 cells, calcium flux, dopamine EC80; active compounds read low. activity change, negative = inhibition, % at 10 µM. actives 3.2% (n = 360,000). AID 504652; in the data active = activity change below about -30%; also: % is scaled to controls: 0 for no effect and ±100 for the full control effect
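HEK293 T-REx cells expressing inducible, force-coupled D1 receptor; no-wash Ca dye, 30–90 min RT. Cmpd → 180 s read at 1 Hz → EC80 DA → 180 s read.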
* marks the source's active call; other numbers are inactive results; ? = inconclusive; . = no result shown. Hits are enriched below; roughly 6% of the tested compounds scored in any of these assays.

SMILES | D1 agonist | DRD3 antagonist | D3 ag | D1 PAM | D1 antagonist
COc1ccccc1NC(=O)C1CCCN(S(=O)(=O)c2ccccc2)C1 (centres undefined) | 4 | 4 | -1 | 4 | -31*
CCCN(Cc1cccs1)C(=O)Nc1ccc(F)c(Cl)c1 | -1 | . | 3 | -2 | 2
Cc1ccc(NC(=O)c2cc3c(=O)n(Cc4ccco4)ccc3nc2C)cc1C | 0 | . | 65* | 0 | -9
Cc1ccc(-c2noc(CCCC(=O)N3CCOCC3)n2)cc1 | 1 | 15 | 2 | 1 | 3
COc1cc(OC)c2ccc(=O)oc2c1C(CCN1CCCC(C)C1)c1ccc(N(C)C)cc1 (centres undefined) | 2 | -60* | -62 | -6 | 21
CCS(=O)(=O)N1CCc2cc(C(=O)Nc3ccc(Br)cc3F)ccc21 | -3 | . | -10 | -2 | -3
CCCCCCCCNCCS(=O)(=O)NCc1ccccc1OC | . | -60* | -32 | . | .
COc1ccccc1CNC(=O)c1ccc2[nH]c(C)c(C)c2c1 | 7 | . | -1 | -8 | 1
Cc1c(F)c(N2CCNC(C)C2)cc2c1c(=O)c(C(=O)O)cn2C1CC1 (centres undefined) | . | . | 4 | . | .
COc1ccc(-c2nc(SCC(=O)Nc3ccc4c(c3)OCO4)c(-c3ccc(F)cc3)[nH]2)cc1OC | 4 | . | -4 | -3 | -36*
O=C(NCCN1CCC(n2c(=O)[nH]c3ccccc32)CC1)c1ccc(Cl)cc1Cl | . | -92* | -15 | . | .
Cc1c(C(=O)N(C)C)sc(NC(=O)c2cc([N+](=O)[O-])cc([N+](=O)[O-])c2)c1C#N | 2 | -91* | -3 | 4 | 8
Cc1ccccc1OCC(=O)Nc1ccccc1C(=O)OCc1cc(=O)n2c(C)csc2n1 | 0 | . | 10 | 0 | -40*
Cc1cccc2nc(-c3ccccn3)c(Nc3ccccc3)n12 | 0 | . | -29 | 2 | -3
COc1cccc2sc(N(CCN(C)C)C(=O)c3ccc4c(c3)CCCC4)nc12 | 10 | ? | -8 | 2 | 0
COC(=O)/C=C/c1cnc[nH]1 | 2 | ? | -10 | 8 | -31*
Cc1ccc(/C=C2/NC(=O)N(Cc3ccccc3F)C2=O)s1 | 43* | -3 | 2 | -4 | 9
Nc1c(SCCC(=O)O)ccc2c1C(=O)c1ccccc1C2=O | 10 | -56* | -8 | 0 | 1
CCC(Cc1ccccc1)NC(=O)c1csc2c1CCCCC2 (centres undefined) | 4 | . | -13 | -5 | 2
CCCCNc1c(-c2ccc(OC)c(SC(C)CC)c2)nc2ccc(C)cn12 (centres undefined) | . | -14 | 13 | . | .
O=C(Nc1cccc(-n2cnnn2)c1)c1ccc(C(F)(F)F)cc1 | 4 | 0 | -1 | -4 | -32*
COc1ccc(CN2CCN(c3ccc(F)cc3)CC2)c(OC)c1OC | 17 | -26 | -16 | -7 | -21
O=C(NCc1ccc2c(c1)OCO2)c1nnc(Cc2ccc(F)cc2)o1 | 3 | -11 | -4 | -2 | -56*
COC(=O)COc1ccc2c(=O)c(-c3ccccc3)coc2c1 | 10 | -15 | -7 | -4 | -42*
COc1ccc(-n2c(=O)c3ccccc3n(Cc3ccccc3C)c2=O)c(OC)c1 | -1 | . | -4 | 4 | -14
SMILES | D1 agonist | DRD3 antagonist | D3 ag | D1 PAM | D1 antagonist
COCCN=C1N[C@@H](c2ccccc2)C(C(=O)OC)=C(C)N1Cc1ccccc1 | 2 | 2 | -19 | -3 | -4
O=C(CCN1CCN(c2ccccc2)CC1)NNC(=O)c1ccccc1 | . | -54* | 8 | . | .
Cc1ccccc1[C@H](NC1c2ccccc2C=Cc2ccccc21)P(=O)(c1ccccc1)c1ccccc1 | . | -56* | -5 | . | .
Cc1ccc(N(CC(=O)N2CCN(c3cc(C)ccc3C)CC2)S(=O)(=O)c2c(C)nn(C)c2C)cc1 | -1 | . | -4 | 0 | -12
CCC(C)(C)c1ccc(OCCCC[n+]2cccc(C)c2C)c(C(C)(C)CC)c1 | 146* | 17 | -17 | -15 | 20
CCCCc1ccc(S(=O)(=O)Nc2ccc(C)c(NS(C)(=O)=O)c2)cc1 | 23 | -9 | -10 | -5 | -35*
O=C(N/N=C\C=C\c1ccc2c(c1)OCO2)c1cccnc1 | 2 | -6 | 0 | -7 | -39*
CCOC(=O)C1=C(O)/C(=C/c2ccc(OCC(=O)O)c(OC)c2)SC1=Nc1ccc(OCC)cc1 | 3 | 16 | 2 | -1 | 4
CCc1ccc(O)c(CNCCNCc2cc(CC)ccc2O)c1 | 31* | 3 | -36 | -2 | -9
Nc1ccc(O)c2c1C(=O)c1ccccc1C2=O | 6 | -15 | -17 | 2 | 20
COc1ccccc1-c1ccc(SCc2ccccc2)nn1 | 5 | 2 | 4 | -4 | -23
COc1ccc(NC(=O)c2ccco2)cc1NC(=O)COc1ccccc1Cl | 4 | . | -6 | -8 | -6
COc1ccc(NC(=O)CSc2n[nH]c(C(C)C)n2)c([N+](=O)[O-])c1 | 5 | -16 | 2 | -4 | -6
CCOc1ccc(/C=C/c2nc(C#N)c(NCCc3ccccc3)o2)cc1 | 2 | . | -4 | 1 | -37*
COC(=O)c1cc(S(=O)(=O)N2CCN(c3ccc(C(C)=O)cc3)CC2)c[nH]1 | 5 | -17 | 2 | 1 | -32*
COc1ccc(C)cc1NC(=O)CC1NCCNC1=O (centres undefined) | -1 | . | -7 | -2 | 12
CCN(Cc1ccccc1)C(=O)Cn1c(=O)n(-c2cccc(C)c2)c(=O)c2c1c1cc(OC)ccc1n2C | 3 | . | 5 | 0 | -6
COc1ccc(-c2noc(-c3ccc(NCc4ccc(C)cc4)c([N+](=O)[O-])c3)n2)cc1OC | 7 | . | 3 | 1 | -68*
O=C(CNC(=O)C1CCCCC1)Nc1ccccc1Cl | 2 | 4 | -13 | 16 | -93*
C=C1C(=O)[C@]23C[C@H]1CCC2[C@@]1(C)C(C[C@@H]3O)[C@](C)(C(=O)OC)CC[C@@H]1O (some centres undefined) | . | -67* | -12 | . | .
COC(=O)[C@H]1CCCN1C(=O)Nc1cccc(Oc2c(F)c(F)c(F)c(F)c2F)c1 | 4 | -21 | -2 | -2 | -31*
COc1ccc(NS(=O)(=O)c2cc(-c3onc(C)c3C)ccc2C)c(OC)c1 | 1 | . | -15 | 2 | 7
COc1ccccc1CNC(=O)C1CCN(S(=O)(=O)c2c(C)noc2/C=C/c2c(C)cc(C)cc2C)CC1 | 8 | . | -8 | -1 | 6
OC(CNCc1cccs1)c1ccccc1 (centres undefined) | 4 | 17 | 6 | -5 | -41*

Source: PubChem (National Center for Advancing Translational Sciences (NCATS))
